# KB-3-1 tox = qHTS assay for MDR1-selective chemotherapeutics: Primary screen using the parental adenocarcinoma cell KB-3-1; KB-3-1 viability, CellTiter-Glo ATP luminescence, 72 h; Potency, µM (top dose mostly 46.1 µM), actives largely listed as cytotoxic; 1.4% of 400,000 active; AID 1347075, 2019; further: nearly all actives have a fitted effect of over 60% in size
#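 Parental KB-3-1 viability, qHTS format: 72 h compound exposure, 37 °C; CellTiter-Glo; media-only wells and DMSO plates as controls; concentration-effect fits on corrected data.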
# KB-V1 MDR tox = qHTS assay for MDR1-selective chemotherapeutics: Primary screen using the drug-selected MDR subline cells KB-V1. KB-V1 MDR cells viability, CellTiter-Glo, 72 h. Potency, µM (highest dose often 46.1 µM), hits mostly cytotoxic. 3.4% of 400,000 active. AID 1347076, 2019; further: nearly all actives have a fitted effect of over 60% in size
#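 Cytotoxicity via CellTiter-Glo luminescence after 72 h compound exposure at 37 degrees C. Cells: drug-selected KB-V1 line, DMEM phenol-red free plus 10% FBS. Compounds tested at multiple concentrations; normalized data fitted to concentration-effect curves.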
# SW480 rerep = A quantitative high throughput screen for small molecules that induce DNA re-replication in SW480 colon adenocarcinoma cells; SW480 DNA re-replication, Hoechst DNA content imaging, 48 h; Potency, µM (titrated, usually from 46.1 µM), hits mostly activators; 1.8% of 340,000 active; further: nearly all actives have a fitted effect of over 55% in size
#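 DNA re-replication was detected as more nuclei of elevated Hoechst intensity after 48 hr exposure to compound (23 nL pinned per well of 250 cells).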
# MCF10A rereplic = A quantitative high throughput screen for small molecules that induce DNA re-replication in MCF 10a normal breast cells; AID 624296, 2012; Potency, µM (doses to about 46.1 µM), actives largely listed as activators; MCF 10A DNA re-replication, Hoechst nuclear intensity, 48 h; 2.9% of 350,000 active; further: nearly all actives have a fitted effect of over 50% in size
# IL-1B inflam inh = qHTS for Inhibitors of Inflammasome Signaling: IL-1-beta AlphaLISA Primary Screen. THP-1 LPS/ATP IL-1B secretion, AlphaLISA, 16 h; hits give low values. activity change, % at 57.5 µM. 4.7% of 360,000 active; in the data active means activity change below about -50%; inconclusive means mostly about -30% to -49%
#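 Secreted IL-1B measured by AlphaLISA bead assay after 16 h compound exposure of THP-1 cells; compounds (final up to 57.5 uM) added 1 h before LPS (250 ng/mL) and ATP (1.25 mM) stimulation; lower signal means less secretion.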
# Numbers stand for hits; 0 = inactive; ? = inconclusive; - = no result shown; [ ] = another dose, or the depositor's remark. A selection: hits, their analogues and other compounds. The true share with any hit is near 9.9%. Unless noted, the call rests on the fitted dose curve; in most records, active means well fitted curve in the direction sought with a large enough effect; inconclusive means small, poorly fitted or top-dose-only effect, or another doubt; inactive means no such curve, though single readings can be large; an effect the other way counts as inactive or inconclusive.
SMILES,KB-3-1 tox,KB-V1 MDR tox,SW480 rerep,MCF10A rereplic,IL-1B inflam inh
CCCCCCCCN1C(=O)[C@H](CC(=O)NCC2CCCCC2)C[C@@]2(C(=O)OCC)CCC=C12,0,?,-,-,0
COc1cc(C(=O)Nc2cc(C)ccn2)ccc1OCC(=O)N1CCOCC1,?,?,0,0,0
O=C(C1=C[C@@H](c2ccc3c(c2)OCO3)C[C@@H](OCCCCO)O1)N1CCN(Cc2ccc3c(c2)OCO3)CC1,0,0,0[9.22 µM],?,0
Cc1ccc(C(=O)c2oc3ccccc3c2NC(=O)c2cc(-c3ccccc3O)n[nH]2)cc1,0,0,18.4µM,9.2µM,0
Cc1ccc(-n2c([C@@H]3C[C@H]3c3ccccc3)n[nH]c2=S)cc1,0,?,?,?,0
N#Cc1c([N+](=O)[O-])cc([N+](=O)[O-])cc1S(=O)(=O)Cc1ccccc1,23µM,?,5.2µM,?,-112
Oc1ccc(CN2CCN(c3ccccc3)CC2)c2cccnc12,?,0,?,?,0
COC(=O)c1ccc(-c2nc(O)c(C)s2)cc1,0,0,0,0,0
O=C(NCCc1cccs1)Nc1nnc([C@H]2C[C@H](O)[C@@H](CO)O2)s1,0,0,-,-,0
CC(C)Cn1nc(NC(=O)C(C)(C)C)c2cc3ccccc3nc21,0,0,?,23µM,0
CC(=O)Nc1ccc(N2C(C(C)=O)=NN(c3ccccc3)C2c2cccs2)cc1 (stereo unspecified),0,?,0,?,0
CCOc1ccc(C(=O)N(CN2CCCC2=O)c2ccc(C)cc2)cc1,0,4.6µM,0,0,0
CN(C(=O)c1cc2c(s1)-c1ccc(Cl)cc1SC2)c1cccc(C(F)(F)F)c1,0,0,-,-,-
CN1CCN(c2oc(-c3ccccc3Cl)nc2S(=O)(=O)c2ccccc2)CC1,0,?,0,0,0
FC(F)(F)c1nc2ccccc2c2nc3ccccc3n12,0,0,0,0,0
C(#Cc1ccccc1)C[N+]1(CC#Cc2cccc3ccccc23)CCCC1,16µM,0,0,?,-62
O=C(c1cc(F)ccc1F)C1CCCN(C(=O)c2ccc(F)cc2Cl)C1 (stereo unspecified),0,11.6µM,0,?,0
Nc1nc(CSc2ccccc2)nc(N2CCCCC2)n1,0,0,0,0,0
O=C(Nc1ccc(F)cc1)N(Cc1ccco1)Cc1cc2cc3c(cc2[nH]c1=O)OCO3,0,0,0,18.4µM,?
CC(C)c1ccc(NC(=O)Cn2cc(S(=O)(=O)Cc3cccc(Cl)c3)c3ccccc32)cc1,0,0,-,-,-
COc1ccccc1Cc1c(-c2ccc(C)cc2)nc2ccc(Cl)cn12,0,?,-,-,-102.2
CN(C)c1ccc(-c2ccnc3c2CC(C)(C(=O)NCc2ccco2)O3)cc1 (stereo unspecified),?,0,-,-,0
O=C(Nc1sc2c(c1C(=O)NCc1cccnc1)CCCC2)c1ccco1,0,23µM,0,?,-68
O=C(CN1CCN(c2ccc(F)cc2)CC1)N1CCOCC1,0,0,0,?,0
COc1ccc(C(=O)COc2ccccc2C(N)=O)cc1,0,0,0,0,0
SMILES,KB-3-1 tox,KB-V1 MDR tox,SW480 rerep,MCF10A rereplic,IL-1B inflam inh
O=C(Cc1ccc(F)cc1)NCCS(=O)(=O)N1CCN(c2cccc(Cl)c2)CC1,?,?,?,0,0
O=C(NCCN1CCOCC1)c1ccc(NS(=O)(=O)c2cccc([N+](=O)[O-])c2)cc1,0,?,0,0,0
CC(C)C(=O)NC(c1ccc([N+](=O)[O-])cc1)c1c(O)ccc2ccccc12 (stereo unspecified),0,?,0,?,-87.8
CSc1nc(SCCN(C)C)c2c3c(sc2n1)COC(C)(C)C3,0,?,0,0,-61
COC(=O)c1ccc(/C(O)=C(\C#N)c2nc3ccccc3s2)cc1,0,8.2µM,0,0,-77.4
Cc1nn(C(C)C(=O)NC2CCC(C)CC2)c(=O)c2cc3sccc3n12 (stereo unspecified),0,0,-,-,-

# Source: PubChem BioAssay
